Rango release inh = qHTS Assay for Inhibitors of RanGTP induced Rango (Ran-regulated importin-beta cargo) - Importin beta complex dissociation; Snurportin-1 (Homo sapiens) + GTP-binding nuclear protein Ran (Homo sapiens) + Importin …; Biochemical FRET Rango-importin beta, RanGTP-induced dissociation; Potency, µM (top dose mostly 46.1 µM), for the others: at the highest dose activity change, negative = inhibition; 340,000 tested, 0.071% active; AID 540253, 2011; further: potency means the concentration at half of the fitted maximal effect; % of control where 0% means no effect; nearly all actives have a fitted effect of over 45% in size
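Quantitative HTS using a FRET biosensor: 0.1 uM Rango, 0.25 uM importin beta, 0.6 uM Ran, 2 mM GTP, 0.2 uM RCC1 final, PBS with DTT, Tween-20 and BSA. Post-read taken 45 min after Ran addition.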
PTAP TSG101 blk = qHTS Assay for Iinhibitors of HIV-1 Budding by Blocking the Interaction of PTAP/TSG101; Tumor susceptibility gene 101 protein (Homo sapiens), Q99816; Fluorescence polarization, FITC-PTAP peptide / Tsg101 binding; Potency, µM (top dose mostly 115 µM), inactives show top-dose activity change, negative = inhibition, hits mostly inhibitors; 340,000 tested, under 10 active; active means well fitted inhibition curve with a large enough effect in the main read-out, with a control signal flat, not every such curve was filed as active; inconclusive means small, poorly fitted or top-dose-only effect, or effect the other way, or a change in a side signal; inactive means no such curve, though single readings can be large or run the other way; further: potency means the concentration at half of the fitted maximal effect; % of control where 0% means no effect
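Steps: Tsg101 binding domain dispensed (10 uM final), compounds pinned in DMSO, FITC-labeled PTAP-motif peptide added (50 nM final); after 20 min binding at room temperature, polarization measured.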
D3 ag = qHTS of D3 Dopamine Receptor Agonist: qHTS | 410,000 tested, 0.58% active | AID 652048, 2013 | D3R DiscoveRx beta-arrestin cells, luminescence, 90 min | max activation, % | D(3) dopamine receptor (Homo sapiens), P35462; in the data active means max activation above about 30%; further: 0% is about no effect
Target sequence (P35462 whole entry, looked up): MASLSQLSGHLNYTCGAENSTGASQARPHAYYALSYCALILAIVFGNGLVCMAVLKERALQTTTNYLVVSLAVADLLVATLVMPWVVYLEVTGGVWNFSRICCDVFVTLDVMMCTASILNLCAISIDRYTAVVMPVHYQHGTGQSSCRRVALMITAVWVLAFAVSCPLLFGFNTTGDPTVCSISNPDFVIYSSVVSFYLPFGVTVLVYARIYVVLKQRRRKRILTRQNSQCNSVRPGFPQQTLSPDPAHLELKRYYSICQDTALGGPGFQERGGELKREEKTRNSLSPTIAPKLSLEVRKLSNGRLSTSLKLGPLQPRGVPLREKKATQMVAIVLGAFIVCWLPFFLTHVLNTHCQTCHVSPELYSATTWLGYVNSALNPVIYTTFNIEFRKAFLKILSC
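Agonist-mode cell screen: cells plated at 1500/well and incubated overnight at 37 °C, then exposed to library compounds for 90 min at 37 °C. Detection reagent was added for 30–60 min at room temperature, and luminescence was read.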
Rango-impB inh = qHTS Assay for Inhibitors of Rango (Ran-regulated importin-beta cargo) - Importin beta complex formation; Potency, µM (series often up to 92.2 µM), for inactives: top-dose inhibition of complex formation; 340,000 tested, 0.031% active; Rango CFP/YFP FRET sensor + importin beta, 45 min; Importin subunit beta-1 (Homo sapiens), Q14974; AID 540263, 2011;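 further: potency means the concentration at half of the fitted maximal effect; 0% = DMSO wells and 100% = buffer wells lacking importin beta; nearly all actives have a fitted effect of over 15% in size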
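Inhibition scored from the CFP 486 nm/YFP 530 nm FRET ratio 45 min after adding 0.125 microM importin beta to 50 nM Rango biosensor preincubated 5 min with compound (room temperature, PBS with DTT, Tween-20, BSA). No-importin wells as positive control.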
MmCpn inh = Inhibitors of TCP-1 ring complex (TRiC) of Methanococcus maripaludis (MmCpn): qHTS; Potency, µM (titrated, usually from 76.9 µM), for the others: at the top dose activity, negative = inhibition, hits mostly inhibitors; Chaperonin Mm-Cpn (Methanococcus maripaludis); purified Mm-Cpn ATPase, ADP Transcreener TR-FRET; 330,000 tested, 0.031% active; active means well fitted inhibition curve with a large enough effect; inconclusive means small, poorly fitted or top-dose-only effect; further: potency means the concentration at half of the fitted maximal effect; on the % scale 0 is the no-effect control and ±100 the full control effect; nearly all actives have a fitted effect of over 80% in size
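25 nM Mm-CPN + cpd, 10 min 37°C; + 10 uM ATP, 30 min 37°C; buffer 30 mM Tris pH 7.4, 100 mM KCl, 5 mM MgCl2, 1 mM DTT; Transcreener ADP HTRF detection 30 min RT.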
DRD3 antagonist = qHTS of D3 Dopamine Receptor Antagonist: qHTS | D(3) dopamine receptor (Homo sapiens), P35462 | D3R cells, DiscoveRx beta-arrestin luminescence, antagonist mode; hits give low values | max response, negative = inhibition, % | 360,000 tested, 2.5% active | AID 652054, 2013; in the data active means max response below about -50%; inconclusive means no clear call, values can overlap the other calls; further: on the % scale 0 is the no-effect control and ±100 the full control effect
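Cells plated overnight at 1500 cells/well, then exposed to library compounds with dopamine controls for 90 minutes at 37 degrees C. DiscoveRx reagent added for 30–60 minutes at room temperature; luminescence read, quantitative HTS format.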
* = called active by the depositor; ? = inconclusive; nt = no result shown. Only some compounds are listed: those with a hit (about 2.9% of all), similar ones and a draw of the others. Unless noted, the call rests on the fitted dose curve.

SMILES	Rango release inh	PTAP TSG101 blk	D3 ag	Rango-impB inh	MmCpn inh	DRD3 antagonist
CC(=O)Nc1ccc(OCCCN2CCC(C(O)(c3ccccc3)c3ccccc3)CC2)cc1	nt	nt	-12	nt	nt	-104*
O=C(O)CSCC(=O)NC1CCSC1=O (stereo unspecified)	nt	nt	12	nt	nt	nt
O=C(CCC(=O)Nc1cccc(Cl)c1)N/N=C/c1cc([N+](=O)[O-])ccc1O	-4%	1%	-16	2%	-1%	-62*
O=C(Cn1cnc2c(NCc3ccccc3)ncnc21)N1CCN(c2ccccn2)CC1	-10%	-4%	3	3%	1%	18
CCCn1c2ccccc2c2cnn(CC(=O)NCCCN3CCN(c4ccccc4)CC3)c(=O)c21	16%	-4%	4	5%	1%	-83*
C[C@H](CO)N1C[C@H](C)[C@@H](CN(C)C(=O)NC2CCCCC2)Oc2ccc(NC(=O)Cn3cnnn3)cc2C1=O	8%	-1%	-4	-1%	-3%	12
Cc1oc2cc3oc(=O)c(CCC(=O)NCCN4CCOCC4)c(C)c3cc2c1C	1%	2%	41*	0%	-1%	9
C=C1C(=C/C=C2\CCC[C@]3(C)[C@@H]([C@H](C)/C=C/[C@@H](O)C4CC4)CC[C@@H]23)C[C@@H](O)C[C@@H]1O	nt	nt	14	nt	nt	nt
Cc1cnc(C=O)c2cccc([N+](=O)[O-])c12	nt	nt	-9	nt	nt	-77*
Cc1ccc(OCC(O)CN2CCOCC2)cc1C (stereo unspecified)	-6%	-2%	0	0%	-5%	11
COc1cc(C(CCN2CCCC(C)C2)c2c(OC)cc(OC)c3c(-c4ccccc4)cc(=O)oc23)cc(OC)c1OC (stereo unspecified)	-13%	-16%	-30	0%	4%	-51*
CCCCNC(=O)C1CCN(S(=O)(=O)c2cc(Br)cc3c2N(C(=O)CC)CC3)CC1	nt	nt	1	nt	nt	nt
COc1ccc2nc(N(Cc3cccnc3)C(C)=O)sc2c1	nt	nt	0	nt	nt	nt
CCc1ccc(C(=O)/C=C/c2ccc([N+](=O)[O-])o2)cc1	-3%	2%	-2	4%	-14%	-56*
Clc1ccc(-c2csc(NNC3=NCCCCC3)n2)cc1	-5%	-5%	-1	-1%	-1%	-78*
CC1C/C(=N\NC(=S)NCc2ccccc2)CC(C)(C)C1 (stereo unspecified)	0%	-3%	-21	-2%	-2%	-56*
CCC(C)NC(=O)c1ccccc1NC(=O)C(C)N(c1ccccc1)S(C)(=O)=O (stereo unspecified)	8%	-4%	2	8%	1%	7
CS(=O)(=O)N(CC(=O)Nc1ccc2c(c1)OCO2)Cc1ccccc1	-2%	-1%	-3	-4%	-2%	-4
O=C(O)CC(C(=O)OC1CCCCC1)N1CCOCC1 (stereo unspecified)	1%	0%	-4	1%	2%	-92*
COc1ccccc1NC(c1cccnc1)c1ccc2cccnc2c1O (stereo unspecified)	2%	-1%	0	2%	-2%	?
Cc1ccccc1OC1(C)CCN(Cc2ccc(-c3ccccn3)cc2)C1 (stereo unspecified)	nt	nt	-9	nt	nt	-75*
CC1CCN(C(=O)C(NS(=O)(=O)c2cccc3nsnc23)C(C)C)CC1 (stereo unspecified)	10%	1%	-3	-4%	-1%	-12
COc1ccc(CN2CCCC(C(=O)N3CCCCC3)C2)cc1OC (stereo unspecified)	-15%	0%	-18	0%	?	-4
Cc1ccccc1Cn1c(C)c(C(=O)NCc2cccc(Cl)c2)sc1=O	nt	nt	-4	nt	nt	-53*
CN(CCOc1ccccc1)Cc1ccccc1	nt	nt	-1	nt	nt	-117*
SMILES	Rango release inh	PTAP TSG101 blk	D3 ag	Rango-impB inh	MmCpn inh	DRD3 antagonist
COc1cccc(-n2c(=O)c3sc4ccccc4c3n(CC(=O)Nc3ccc(F)cc3F)c2=O)c1	nt	nt	-8	nt	nt	nt
C=COC(=O)CSc1snc(SCC(=O)OC)c1C#N	?	-3%	2	4%	1%	-11
Cc1ccc(CC(=O)NCc2nc(-c3ccccc3)no2)cc1	nt	nt	-3	nt	nt	nt
C=C(C)[C@@H]1CC=C(CN2CCN(Cc3ccccc3)CC2)CC1	7%	-3%	-21	5%	-4%	-65*
O=C(OCCN1CCCCC1)c1ccccc1Cl	-1%	-2%	1	2%	1%	-68*
CCOC(=O)/C(C)=C1\NC(C)(C)Cc2ccccc21	8%	-7%	1	9%	0%	-1
O=C(NCc1ccccc1Cl)c1ccc2c(c1)NC(=O)C(CS(=O)(=O)Cc1ccc(F)cc1Cl)N2 (stereo unspecified)	nt	nt	47*	nt	nt	nt
COC(=O)c1ccc(NC(=O)CCN2CCN(CCC(=O)Nc3ccc(C(=O)OC)cc3)CC2)cc1	-12%	-1%	-5	3%	0%	-11
Cc1cc2c(c(=O)n1Cc1ccco1)C(c1cccnc1)C(C#N)=C(N)O2 (stereo unspecified)	-21%	-1%	0	?	1%	-18
COc1ccc(-n2nnc(-c3nc(-c4ccc5c(c4)OCO5)no3)c2C)cc1Cl	nt	nt	8	nt	nt	nt
O=C(CCN1CCN(c2ccccc2)CC1)Nc1ccccc1F	0%	-7%	34*	5%	-2%	?
CCOC(=O)c1sc(N2N=C(C)/C(=C\c3ccc(OCC(=O)OC)cc3)C2=O)nc1C	-2%	-1%	3	5%	-6%	-70*
COc1ccc(OC)c(NC(=O)CCn2cccn2)c1	nt	nt	6	nt	nt	nt
CCOC(=O)/C(=C\c1ccc(OC)c(OC)c1)C(=O)c1cccnc1	6%	0%	-18	-5%	-6%	-50*
CCOc1cc(CNc2ccc(N(C)C)cc2)cc(Br)c1OCC(=O)NC(C)(C)C	-26%	-2%	-5	0%	25µM*	14
CN1CCN(C(=S)c2cn(Cc3ccc(Br)cc3)c3ccccc23)CC1	1%	-16%	-8	0%	1%	-88*
